PubChem BioAssay (NCI)
This is part of a sample that, as a whole, favours compounds with a hit. Of some 83,000 tested, about 20% had one in any assay.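 Growth was measured after 48 h exposure to one concentration of compound in 96-well plates. Values under 10 count as active.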 Values without a mark were called inactive. The source made the active and inactive calls.

tested on: T-47D breast; experiment: NCI-60 one-dose screen, 48 h (100 = growth as untreated, 0 = no growth, -100 = all killed); details: 10 µM unless noted

SMILES	growth
CC(C)c1[nH]ncc1-c1nc2ccc3[nH]ncc3c2c2c1CCCC2	46.8%
Cc1cc(-c2nnc(/C=C/c3ccc4c(c3)OCO4)o2)n[nH]1	60.9%
CCN(CC)CCCCCCCNc1cc(OC)cc2c(C)ccnc12	53.6%
CCCc1n(Cc2ccc3ccccc3n2)cc[n+]1Cc1ccc2ccccc2n1	7.17% (active)
COc1ccc(/C=C2\N=C(c3cccnc3)N(c3ccccc3)NC2=O)cc1	90.2%
COc1ccc(Sc2[nH]c(C=O)c3ccccc23)cc1	57.2%
COc1ccc(-n2nc(C(=O)NCC(=O)Nc3nc4cc(OC)ccc4s3)c3ccccc3c2=O)cc1	17%
CCCCN(CCCC)CCCN=c1nc2c(c(N)n1-c1ccccc1)c(=S)n(-c1ccccc1)c(=S)n2-c1ccccc1	-62.1% (active)
O=C(/C=C/c1ccccc1)C(Br)C(Br)c1ccccc1 (stereo not drawn)	-36.6% (active)
COc1ccc(Nc2ncccc2C(=O)NCc2cn(Cc3cc(OC)cc(OC)c3)nn2)cc1	93.6%
CN(C)c1ccc(C(c2ccccc2)c2ccc(N(C)C)cc2)cc1	86.7%
COc1ccc(/C(=C\c2cc(OC)c(OC)c(OC)c2)C(=O)N2CCNCC2)cc1	82.8%
CC(=O)c1ccc(Nc2nc(Cl)nc(Oc3c(Cl)cccc3Cl)n2)cc1	79.8%
COc1cc2nccc(Oc3ccc(NC(=O)C4(C(=O)Nc5ccc(F)cc5)CC4)cc3)c2cc1Oc1ccc(N)cn1	5.99% (active)
N#Cc1nc(-c2ccc(Cl)cc2)cc(-c2ccc(Nc3nc(N4CCCCC4)nc(N4CCCCC4)n3)cc2)c1N	100%
Cc1ccccc1CNc1ncnc2[nH]ncc12	96.9%
CN(C)CCOc1nc2c3ccncc3cc(-c3cccc(Cl)c3)c2c2cnccc12	38.7%
Cc1ccc(C2CC(c3cccs3)=NN2c2ccc(S(N)(=O)=O)cc2)s1 (stereo not drawn)	71.5%
CN=C1C=C/C(=N/N=c2/ccn(O)cc2C)C=C1C	90.1%
Oc1[nH]c2ccccc2c1/C=c1/ccc2c(c1)N=C(c1ccc(C(F)(F)F)cc1)N=2	35.1%

SMILES	growth
Clc1ccc(Nc2ncnc3c2sc2ncccc23)cc1	33.5%
Nc1nc(N)c2cc(Sc3ccc(Cl)cc3)ccc2n1	56.4%
CCN(C(=O)Nc1cccc2ccccc12)c1ccccc1	88.1%
CCN(CC)CCCC(C)Nc1cnc(C(=O)Nc2ccc(Cl)c3cccnc23)cn1 (stereo not drawn)	-49.3% (active)
C/C(=N\NC(=S)Nc1ccccc1)c1ccccn1	28.7%
C[C@]12CCc3nc(Nc4ccc(O)cc4)sc3C1=CC[C@@H]1[C@@H]2CC[C@]2(C)/C(=N/NC(N)=S)CC[C@@H]12	-31.6% (active)
CC1(C)C(N(O)C(=O)Nc2ccc(Cl)cc2)N(c2ccc(Cl)cc2)C(=O)N1CC(=O)N/N=C/C=C/c1ccc([N+](=O)[O-])o1 (stereo not drawn)	34.3%
COc1ccc(C(=O)c2c(N)nc3n2CCCC3)cc1OC	101%
Fc1ccc2c(CN3CCO[C@H](COc4cccc(Cl)c4)C3)c[nH]c2c1	37.5%
CC(=O)c1c(C)nc(-c2cc(C)cc(Cl)c2)nc1-c1cccc(Oc2ccccc2)c1	72.3%
FC(F)(F)c1ccc(/C=N/Nc2nnc3n2N=C(c2ccc(Cl)cc2)CS3)cc1	65.5%
O=C1/C(=C\c2cccn2C(=O)c2ccccc2)c2ccccc2N1c1c(Cl)cccc1Cl	65.6%
Cc1ccc(S(=O)(=O)NC(CCC(=O)Nc2ccc(Cl)cc2)C(=O)Nc2ccc(Cl)cc2)cc1 (stereo not drawn)	16.5%
CNC(=O)c1cc(Oc2ccc(NC(=O)c3nc(S(C)(=O)=O)n(C)c3-c3ccc(F)cc3)cc2)ccn1	61.5%
Nc1c(C(=O)c2ccc(Br)cc2)sc2nc3c(cc12)CCCC3	101%
CCCCn1cnc(-c2cc(-c3ccccc3)cc(C(F)(F)F)c2)n1	93.7%
COCCCNCC(=O)Nc1c(C)cccc1C	103%
COc1ccc(/C(=C\c2ccc3c(c2)OCO3)C(=O)Nc2nc3ccccc3s2)cc1	86.1%
COc1ccc2[nH]c(O)c(/C=c3/ccc4c(c3)N=C(c3ccc(C(F)(F)F)cc3)N=4)c2c1	57.4%

tested on: BT-549 breast; experiment: as above; details: 10 µM unless noted

SMILES	growth
CC(C)c1[nH]ncc1-c1nc2ccc3[nH]ncc3c2c2c1CCCC2	27.4%
Cc1cc(-c2nnc(/C=C/c3ccc4c(c3)OCO4)o2)n[nH]1	35.1%
CCN(CC)CCCCCCCNc1cc(OC)cc2c(C)ccnc12	82.6%
CCCc1n(Cc2ccc3ccccc3n2)cc[n+]1Cc1ccc2ccccc2n1	13.9%
COc1ccc(/C=C2\N=C(c3cccnc3)N(c3ccccc3)NC2=O)cc1	94.3%
COc1ccc(Sc2[nH]c(C=O)c3ccccc23)cc1	-7.47% (active)
COc1ccc(-n2nc(C(=O)NCC(=O)Nc3nc4cc(OC)ccc4s3)c3ccccc3c2=O)cc1	-23.4% (active)
CCCCN(CCCC)CCCN=c1nc2c(c(N)n1-c1ccccc1)c(=S)n(-c1ccccc1)c(=S)n2-c1ccccc1	-90.6% (active)
O=C(/C=C/c1ccccc1)C(Br)C(Br)c1ccccc1 (stereo not drawn)	-60.8% (active)
COc1ccc(Nc2ncccc2C(=O)NCc2cn(Cc3cc(OC)cc(OC)c3)nn2)cc1	98.4%
CN(C)c1ccc(C(c2ccccc2)c2ccc(N(C)C)cc2)cc1	101%
COc1ccc(/C(=C\c2cc(OC)c(OC)c(OC)c2)C(=O)N2CCNCC2)cc1	104%
CC(=O)c1ccc(Nc2nc(Cl)nc(Oc3c(Cl)cccc3Cl)n2)cc1	84.7%
COc1cc2nccc(Oc3ccc(NC(=O)C4(C(=O)Nc5ccc(F)cc5)CC4)cc3)c2cc1Oc1ccc(N)cn1	61.9%
N#Cc1nc(-c2ccc(Cl)cc2)cc(-c2ccc(Nc3nc(N4CCCCC4)nc(N4CCCCC4)n3)cc2)c1N	99.2%
Cc1ccccc1CNc1ncnc2[nH]ncc12	105%
CN(C)CCOc1nc2c3ccncc3cc(-c3cccc(Cl)c3)c2c2cnccc12	52.6%
Cc1ccc(C2CC(c3cccs3)=NN2c2ccc(S(N)(=O)=O)cc2)s1 (stereo not drawn)	102%
CN=C1C=C/C(=N/N=c2/ccn(O)cc2C)C=C1C	107%
Oc1[nH]c2ccccc2c1/C=c1/ccc2c(c1)N=C(c1ccc(C(F)(F)F)cc1)N=2	43.3%

SMILES	growth
Clc1ccc(Nc2ncnc3c2sc2ncccc23)cc1	49.1%
Nc1nc(N)c2cc(Sc3ccc(Cl)cc3)ccc2n1	54.7%
CCN(C(=O)Nc1cccc2ccccc12)c1ccccc1	108%
CCN(CC)CCCC(C)Nc1cnc(C(=O)Nc2ccc(Cl)c3cccnc23)cn1 (stereo not drawn)	80.1%
C/C(=N\NC(=S)Nc1ccccc1)c1ccccn1	40.2%
C[C@]12CCc3nc(Nc4ccc(O)cc4)sc3C1=CC[C@@H]1[C@@H]2CC[C@]2(C)/C(=N/NC(N)=S)CC[C@@H]12	9.89% (active)
CC1(C)C(N(O)C(=O)Nc2ccc(Cl)cc2)N(c2ccc(Cl)cc2)C(=O)N1CC(=O)N/N=C/C=C/c1ccc([N+](=O)[O-])o1 (stereo not drawn)	-19.1% (active)
COc1ccc(C(=O)c2c(N)nc3n2CCCC3)cc1OC	93.9%
Fc1ccc2c(CN3CCO[C@H](COc4cccc(Cl)c4)C3)c[nH]c2c1	57.7%
CC(=O)c1c(C)nc(-c2cc(C)cc(Cl)c2)nc1-c1cccc(Oc2ccccc2)c1	64.3%
FC(F)(F)c1ccc(/C=N/Nc2nnc3n2N=C(c2ccc(Cl)cc2)CS3)cc1	58.2%
O=C1/C(=C\c2cccn2C(=O)c2ccccc2)c2ccccc2N1c1c(Cl)cccc1Cl	102%
Cc1ccc(S(=O)(=O)NC(CCC(=O)Nc2ccc(Cl)cc2)C(=O)Nc2ccc(Cl)cc2)cc1 (stereo not drawn)	27.3%
CNC(=O)c1cc(Oc2ccc(NC(=O)c3nc(S(C)(=O)=O)n(C)c3-c3ccc(F)cc3)cc2)ccn1	80.6%
Nc1c(C(=O)c2ccc(Br)cc2)sc2nc3c(cc12)CCCC3	89.4%
CCCCn1cnc(-c2cc(-c3ccccc3)cc(C(F)(F)F)c2)n1	100%
COCCCNCC(=O)Nc1c(C)cccc1C	104%
COc1ccc(/C(=C\c2ccc3c(c2)OCO3)C(=O)Nc2nc3ccccc3s2)cc1	103%
COc1ccc2[nH]c(O)c(/C=c3/ccc4c(c3)N=C(c3ccc(C(F)(F)F)cc3)N=4)c2c1	81.2%
